Source: PubChem BioAssay (Broad Institute)
FGF22 binding: shifts melting point of recombinant human FGF22. recombinant FGF22 thermal shift, SYPRO orange fluorescence; percent of sucrose octasulfate shift, DMSO zero. activity (Tm shift, normalised), % at 9.99 µM. 340,000 compounds, 1.5% hits. AID 651658;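 active means mean Tm shift, scaled 0 neutral to 100 positive control, at about 1.3% or above, every replicate too, limit read from the data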
Target sequence (Q9HCT0 whole entry, looked up): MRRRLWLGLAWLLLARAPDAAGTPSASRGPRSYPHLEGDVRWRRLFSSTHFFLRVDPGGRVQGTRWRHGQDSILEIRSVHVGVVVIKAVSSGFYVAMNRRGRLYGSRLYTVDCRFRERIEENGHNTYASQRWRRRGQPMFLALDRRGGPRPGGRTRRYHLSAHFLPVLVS
PvdQ inh: P. aeruginosa PvdQ acylase inhibition; purified PvdQ acylase, fluorescence plate reader; 340,000 compounds, 0.063% hits; inhibition, % at 10 µM; in the data active means inhibition above about 30%, passing the limit was not always enough;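 further: 0% = vehicle neutral wells and 100% = reference inhibitor wells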
CDK5 p35 inh: inhibitors of human CDK5/p35 kinase. Recombinant CDK5/p35, ADP-Glo luminescence, 60 min. AID 488839. 330,000 compounds, 0.01% hits. inhibition, % at 10 µM. Q00535+Q15078;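 active means highest replicate inhibition of at least 50% and at least 75% of replicates reaching 50%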;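 further: plate controls were DMSO neutral control for no effect and GW8510 at 10 µM for full effect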
PglD DTNB: PglD (C. jejuni) enzyme inhibition | purified PglD enzyme, DTNB colorimetric CoA detection | inhibition, % at 12.5 µM | 360,000 compounds, 0.098% hits; in the data active means inhibition above about 16%, passing the limit was not always enough
SIRT5 inh: sirtuin-5 (human) deacylase inhibition; Q9NXA8; Purified SirT5, succinyl-peptide AMC, trypsin-coupled fluorescence; inhibition, % at 15 µM; 330,000 compounds, 1.1% hits; AID 652115; in the data active means inhibition above about 15%
dFosB activator: activators of mouse delta FosB homodimer; AID 493131; purified delta FosB, TAMRA-CDK5 oligo fluorescence polarization; percent of positive-control signal above neutral wells; P13346; activation, % at 25 µM; 340,000 compounds, 0.99% hits;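 active means mean activation above about 17%, with every replicate also reaching it, limit read from the data, passing the limit was not always enough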
* = called active by the depositor; ! = a repeat was not active. Hits are enriched below; roughly 2.8% of the tested compounds scored in any of these assays.

`CNC[C@@H]1Oc2ccc(NS(=O)(=O)c3cccs3)cc2C(=O)N([C@@H](C)CO)C[C@H]1C` gave FGF22 binding 0, PglD DTNB 1 and SIRT5 inh 4.
For O=C(O)c1cccc(N/N=C/c2ccc(F)c(F)c2)c1 the results were FGF22 binding 43, PvdQ inh -8, CDK5 p35 inh -1, PglD DTNB -2, SIRT5 inh -7 and dFosB activator -3.
`CCc1ccc(S(=O)(=O)Nc2ccc(O)c3c(=O)cc(-c4ccccc4Cl)oc23)cc1` gave FGF22 binding 19*, PvdQ inh 2, CDK5 p35 inh -1, PglD DTNB -1 and dFosB activator 7.
`CO[C@H]1CN(C)C(=O)c2ccc(NC(=O)Nc3ccccc3)cc2OC[C@H](C)N(C(C)=O)C[C@@H]1C` gave FGF22 binding 0 and SIRT5 inh 7.
Screening CC(C)(c1cc(Br)c(O)c(Br)c1)c1cc(Br)c(O)c(Br)c1 returned FGF22 binding 1.6*, PvdQ inh -21, CDK5 p35 inh -1, PglD DTNB 0 and dFosB activator 1.
c1ccc(-c2csc(-n3cccn3)n2)cc1 was read as FGF22 binding 43*, PvdQ inh -4, CDK5 p35 inh 1, SIRT5 inh 2 and dFosB activator 1.
`O=C(COc1cccc2c1CCN(Cc1ccccc1)C2=O)N1CCCCC1` gave FGF22 binding 43*, PvdQ inh -8, CDK5 p35 inh 0, SIRT5 inh 1 and dFosB activator -9.
For CCOC(=O)C1CCN(C(=O)C2CCC(=O)N(Cc3cccc(C(F)(F)F)c3)C2)CC1 (stereo not drawn) the results were FGF22 binding 0, PvdQ inh -13, CDK5 p35 inh 0, PglD DTNB 1, SIRT5 inh -6 and dFosB activator -8.
Screening O=C(Nc1c(Cl)ccc2nsnc12)c1ccco1 returned FGF22 binding 44*, PvdQ inh 16, CDK5 p35 inh -1, PglD DTNB 0, SIRT5 inh 2 and dFosB activator -5.
For Cc1nn(-c2ccc(F)cc2)c(Cl)c1/C=N/NC(=O)c1ccc(O)cc1 the results were FGF22 binding 43, PvdQ inh 5, CDK5 p35 inh 0, SIRT5 inh -1 and dFosB activator -13.
`CCC(C)OC(=O)c1[nH]c2c(c1C)C(=O)CC(c1ccc(N(C)C)cc1)C2` (stereo not drawn) gave FGF22 binding 0, PvdQ inh -13, CDK5 p35 inh 2, PglD DTNB -1 and dFosB activator 29*.
`c1ccc(Nc2nc(NCc3ccco3)c3ccccc3n2)cc1` gave FGF22 binding 0, PvdQ inh -16, CDK5 p35 inh -2, PglD DTNB 6, SIRT5 inh -5 and dFosB activator inconclusive.
`Cc1c(NS(=O)(=O)c2cccc(C(=O)NCc3ccccc3Cl)c2)c(=O)n(-c2ccccc2)n1C` gave FGF22 binding 0, PvdQ inh -14, CDK5 p35 inh -2, PglD DTNB 2, SIRT5 inh 16* and dFosB activator -11.
`CN(C)S(=O)(=O)c1ccc2nnn(O)c2c1` gave FGF22 binding 43*, PvdQ inh -8, CDK5 p35 inh 0, PglD DTNB -3, SIRT5 inh -1 and dFosB activator -11.
CCC(=O)Nc1cccc(NC(=O)c2cc3ccccc3o2)c1 was read as PvdQ inh -8, CDK5 p35 inh -2, PglD DTNB -1 and dFosB activator -15.
For Cc1ccc(CSc2nnc(-c3ccncc3)o2)c(C)c1 the results were FGF22 binding 43*, PvdQ inh 23, CDK5 p35 inh -1, PglD DTNB 6, SIRT5 inh -1 and dFosB activator -7.
`O=C(COC(=O)/C=C/c1cccc(C(F)(F)F)c1)Nc1cccc2ccccc12` gave PvdQ inh 6, CDK5 p35 inh 1 and dFosB activator 5.
Screening O=C(C1CCOCC1)N1CC(=O)N2[C@@H](CO)[C@H](c3ccc(C#Cc4cccc(F)c4)cc3)[C@@H]2C1 returned FGF22 binding 0 and SIRT5 inh -1.
